Screening data from PubChem BioAssay.
The list is not random: actives were taken first. Their share in the collection is about 1.4%.
PINK1 expr mod: modulators of PINK1 expression; PINK1 immunofluorescence, high-content cytometry, 24 h; Potency, µM (series often up to 76.6 µM), for the others: top-dose activation (PINK1 increase), actives largely listed as activators; AID 624263; 410,000 tested, 0.2% active; active means well fitted activation curve with a large enough effect; inconclusive means small, poorly fitted or top-dose-only effect; cell line not stated here; further: potency means the concentration at half of the fitted maximal effect; % of control where 0% means no effect; nearly all actives have a fitted effect of over 65% in size
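Decision-based qHTS: stable cells, 24 h exposure to five compound concentrations, CCCP as control. Fixed cells stained for PINK1 plus nuclear, mitochondrial and cell markers, cytometer read.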
Mm-Cpn inhibitor: M. maripaludis TRiC chaperonin inhibition; purified Mm-Cpn ATPase, ADP Transcreener TR-FRET; Potency, µM (titrated, usually from 76.9 µM), inactives show top-dose activity, negative = inhibition, actives largely listed as inhibitors; 330,000 tested, 0.031% active; AID 504842; further: potency means the concentration at half of the fitted maximal effect; on the % scale 0 is the no-effect control and ±100 the full control effect; nearly all actives have a fitted effect of over 80% in size
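Purified archaeal chaperonin (25 nM final) was preincubated with compound for 10 min at 37°C, then ATP (10 uM final) was added for 30 min at 37°C in Tris pH 7.4/KCl/MgCl2/DTT buffer. ADP was quantified by HTRF Transcreener TR-FRET.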
CCT modulator: changes cytosolic chaperonin activity | 360,000 tested, 0.3% active | activity change, % (no concentration beside the values), hits read low | AID 651819 | purified chaperonin ATPase assay, HTRF ADP detection, 30 min; in the data active means activity change below about -30%; further: on the % scale 0 is the no-effect control and ±100 the full control effect
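Enzyme 40 or 20 nM (batch-dependent) in Tris pH 7.4/KCl/MgCl2/DTT; cpd 76 uM single point; ATP 10 uM; 30 min 37 °C; Transcreener ADP HTRF detection, 30 min RT; ratio 665/615.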
p53 reactivator: mutant p53 re-activation in reporter cells; AID 504706; H1299 p53-A138V BP100-luciferase reporter, luminescence, 24 h; 320,000 tested, 0.063% active; Potency, µM (top dose mostly 92.2 µM), without a hit: top-dose activity change, positive = activation, actives largely listed as activators; further: potency means the concentration at half of the fitted maximal effect; % of control where 0% means no effect; nearly all actives have a fitted effect of over 45% in size
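p53-null H1299 cells stably carrying temperature-sensitive p53-A138V and a BP100-luciferase reporter were pinned with compounds (4-point, 1:5 series) and held 24 hrs at 37 deg C. Luminescence was read 10 min after detection reagent.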
ALOX12 inh: ALOX12 (human) lipoxygenase inhibition; P18054; purified 12hLO, xylenol orange hydroperoxide absorbance; Potency, µM (doses to about 108 µM), without a hit: top-dose activity change, negative = inhibition, most hits filed as inhibitors; 580,000 tested, 1.1% active; AID 1671190; further: potency means the concentration at half of the fitted maximal effect; on the % scale 0 is the no-effect control and ±100 the full control effect
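Purified human 12hLO (150 nM final) in 25 mM Hepes, 0.01% Triton X-100, pH 7.0 was preincubated 15 min at room temperature with compound. Then 40 uM arachidonic acid was added, 30 min. Hydroperoxide was read by Fe-XO absorbance ratio 573/405 nm.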
S-ASM inh: human S-ASM enzyme inhibition; P17405; placental ASM, HMU-PC fluorogenic substrate, 60 min; Potency, µM (doses to about 57.5 µM), for the others: at the top dose activity change, negative = inhibition, most hits filed as inhibitors; 340,000 tested, 0.006% active; further: potency means the concentration at half of the fitted maximal effect
Target sequence (P17405 47-631 limits assumed): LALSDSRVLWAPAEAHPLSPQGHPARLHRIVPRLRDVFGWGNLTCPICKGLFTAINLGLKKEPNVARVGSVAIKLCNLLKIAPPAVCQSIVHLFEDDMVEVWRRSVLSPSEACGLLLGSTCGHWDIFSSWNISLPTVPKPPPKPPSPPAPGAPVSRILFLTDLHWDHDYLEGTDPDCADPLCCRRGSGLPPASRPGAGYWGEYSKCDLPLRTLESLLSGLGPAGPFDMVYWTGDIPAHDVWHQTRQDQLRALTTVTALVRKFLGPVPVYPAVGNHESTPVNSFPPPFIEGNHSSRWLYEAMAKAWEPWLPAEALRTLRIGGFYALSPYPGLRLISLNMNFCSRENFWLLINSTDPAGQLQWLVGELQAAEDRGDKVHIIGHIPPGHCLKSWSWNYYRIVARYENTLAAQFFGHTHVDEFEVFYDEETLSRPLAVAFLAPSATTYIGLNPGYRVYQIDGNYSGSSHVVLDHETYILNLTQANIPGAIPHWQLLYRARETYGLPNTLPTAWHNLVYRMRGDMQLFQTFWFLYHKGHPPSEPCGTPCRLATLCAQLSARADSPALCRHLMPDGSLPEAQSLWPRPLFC
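Fluorogenic HMU-PC substrate (9 uM final) is turned over by placental ASM in 60 min at 37 C after a 10 min compound preincubation. Reaction ended by alkaline stop (pH 10), with fluorescence read at 386/447 nm.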
* marks the source's active call; other numbers are inactive results; ! = not active in a repeat; [ ] = remark or other dose. Unless noted, the call rests on the fitted dose curve; in most records, active means well fitted curve in the direction sought with a large enough effect; inconclusive means small, poorly fitted or top-dose-only effect, or another doubt; inactive means no such curve, though single readings can be large; an effect the other way counts as inactive or inconclusive.

COc1ccc(O)c(C(=O)c2cc(SCC(=O)O)c3nc4sc5c(c4c(=O)n3c2)CCCC5)c1 was read as PINK1 expr mod 1%, Mm-Cpn inhibitor -3%, CCT modulator 0, p53 reactivator 17%, ALOX12 inh 35µM* and S-ASM inh inconclusive.
CCN(CC)c1ccc(/C=C/c2cc(-c3ccccc3)c3ccccc3n2)cc1 was read as PINK1 expr mod 1%, Mm-Cpn inhibitor 35µM*, CCT modulator 1, p53 reactivator 0%, ALOX12 inh inconclusive and S-ASM inh inactive.
For C[N+](C)(C)C/C=C1/COCO1 the results were PINK1 expr mod -2%, Mm-Cpn inhibitor -2%, CCT modulator -1, p53 reactivator -8%, ALOX12 inh 11µM*! and S-ASM inh -1%.
Oc1ccc2ccccc2c1CN1CCN(C/C=C/c2ccccc2)CC1 was read as PINK1 expr mod 5%, Mm-Cpn inhibitor 1%, CCT modulator 2, ALOX12 inh inconclusive and S-ASM inh 5%.
Cc1cc(Br)cc2c1NC(=O)C2(c1c(C)n(C)n(-c2ccccc2)c1=O)c1c(C)n(C)n(-c2ccccc2)c1=O was read as PINK1 expr mod -1%, Mm-Cpn inhibitor 0%, CCT modulator 0, p53 reactivator -4%, ALOX12 inh 3% and S-ASM inh 0%.
For Cc1nn(Cc2ccccc2)c2ncccc12 the results were PINK1 expr mod 0%, Mm-Cpn inhibitor 0%, CCT modulator 1, p53 reactivator 27%, ALOX12 inh 45µM* and S-ASM inh 0%.
O=C(c1cccc(Cl)c1)N1CCC2(C1)NC(=O)N(Cc1ccc(Cl)cc1)C2=O (centres undefined) was read as ALOX12 inh 40µM*.
`O=C1ON=C(c2ccccc2)/C1=C/c1ccco1` gave PINK1 expr mod -1%, Mm-Cpn inhibitor -4%, CCT modulator 1, p53 reactivator -2%, ALOX12 inh 7.9µM* and S-ASM inh -17%.
C(=N\Nc1ccccc1)/c1cc(/C=N/Nc2ccccc2)cc(/C=N/Nc2ccccc2)c1 was read as ALOX12 inh -78%.
`CCN(CC)CCn1c(-c2ccccc2)csc1=Nc1ccccc1` gave PINK1 expr mod 28µM* and ALOX12 inh inconclusive.
Screening CCc1nc2ccc(C(=O)Nc3ncccc3O)cc2nc1CC returned ALOX12 inh -2%.
CCc1ccc(OCCn2ccnc2)cc1 was read as PINK1 expr mod 3%, Mm-Cpn inhibitor 0%, CCT modulator -2, p53 reactivator 11%, ALOX12 inh inconclusive and S-ASM inh 1%.
Screening O=C(CC1=CCCCC1)N1CCC(C2CCNC2)CC1 (centres undefined) returned ALOX12 inh 40µM*.
`c1cncc(-c2cncnc2-n2ccnc2)c1` gave PINK1 expr mod 0% and ALOX12 inh 7.9µM*.
COc1ccc(-n2cccc2/C=C/[N+](=O)[O-])cc1 was read as PINK1 expr mod -3%, Mm-Cpn inhibitor 0%, CCT modulator 0, p53 reactivator -17%, ALOX12 inh inconclusive and S-ASM inh -1%.
NCCOc1ccc2c(c1)CCC2 was read as ALOX12 inh 19%.
Screening NC(=O)COc1ccc(/C=C2\C(=O)ON=C2c2ccccc2)cc1 returned PINK1 expr mod 2%, Mm-Cpn inhibitor 2%, CCT modulator -1, p53 reactivator -1%, ALOX12 inh 7.1µM* and S-ASM inh 1%.
Screening c1ccc(CNC[C@H]2COCc3nc4ccccc4n32)cc1 returned ALOX12 inh 33%[176 µM].
For CCCCn1nc(C(=O)Nc2ccc3oc(C)nc3c2)c2ccccc2c1=O the results were ALOX12 inh 0%.
Screening CCN1/C(=C/c2ccc3ccccc3[n+]2CCCS(=O)(=O)[O-])C=Cc2cc(C)ccc21 returned PINK1 expr mod 0%, Mm-Cpn inhibitor -3%, CCT modulator 1, p53 reactivator -3%, ALOX12 inh 45µM* and S-ASM inh -2%.
Screening COCCCN1C(=O)C(=O)/C(=C(/O)c2ccc(OC)cc2)C1c1ccc(O)c(OC)c1 (centres undefined) returned PINK1 expr mod 0%, Mm-Cpn inhibitor -2%, CCT modulator 0, p53 reactivator 0%, ALOX12 inh 6.3µM* and S-ASM inh 2%.
For CC(=O)c1ccc(N2CCN(C(=O)c3cc(F)c(F)cc3C)CC2)c(F)c1 the results were ALOX12 inh 29%.
CCOC(=O)C1C(=O)CC(C)(O)C(C(=O)OCC)C1c1ccccc1 (centres undefined) was read as PINK1 expr mod 0%, Mm-Cpn inhibitor 1%, CCT modulator -1, p53 reactivator 0%, ALOX12 inh -15% and S-ASM inh 5%.
Screening N=C1S/C(=C\c2ccc(-c3ccccc3C(=O)O)o2)C(=O)N1c1ccc2c(c1)OCO2 returned PINK1 expr mod 2%, Mm-Cpn inhibitor -6%, CCT modulator -5, p53 reactivator 3%, ALOX12 inh 14µM* and S-ASM inh -3%.
Cc1ccc(-c2csc(Nc3ccc(S(N)(=O)=O)cc3)n2)cc1C was read as ALOX12 inh 45µM*.
Screening O=C(O)[C@@H](c1ccccc1)N1Cc2ccccc2C1=O returned PINK1 expr mod 0%, Mm-Cpn inhibitor -10%, CCT modulator -1, p53 reactivator 6%, ALOX12 inh 40µM* and S-ASM inh -2%.
COc1ccccc1N1CCN([C@@H]2[C@H](O)[C@H](CO)O[C@@H]2CNC(C)=O)CC1 was read as ALOX12 inh -10%.
Screening S=C(NCc1ccccc1)N/N=C/c1c2ccccc2c(Cl)c2ccccc12 returned ALOX12 inh 18µM*.
`COCc1nnc(NC(=O)c2ccc3c(ccn3Cc3ccccc3)c2)s1` gave ALOX12 inh 10%.
COCCN[C@@H]1C[C@@H]2c3[nH]c4ccccc4c3C[C@@H](C(=O)OC)N2[C@H](c2ccc(F)c(F)c2)C1 was read as ALOX12 inh 37%.
C=CCNC(=O)c1cc(-c2ccccc2)sc1N was read as ALOX12 inh -27%.
`CC(=O)c1cccc(NS(=O)(=O)c2cc(-c3nc(-c4ccccc4)no3)sc2C)c1` gave ALOX12 inh -2%.
`O=C(Nc1cccc(Cl)c1)c1c(NC(=O)C(F)(F)F)sc2c1CCCC2` gave PINK1 expr mod 40µM* and ALOX12 inh inconclusive.
